# Not all results are given here.
# aSyn 5UTR act: Activators via SNCA 5'UTR binding, MLPCN | hit rate 7.1% among 300,000 | activity score, % (tested at 7.5 µM), hits read low | alpha-synuclein 5'UTR reporter, activators screen | AID 1814; in the data active = activity score below about -60%
# * marks the source's active call; other numbers are inactive results.
SMILES,aSyn 5UTR act
NCCCn1c(C(=O)c2ccc(Cl)cc2)c2ccc([N+](=O)[O-])cc2[n+]1[O-],60
Cc1cc2nc(/C(C#N)=C/c3ccncc3)[nH]c2cc1C,-62*
O=C(/C=C/c1ccc(N2CCC(c3ccccc3)=N2)cc1)c1ccccc1,-67*
O=C(NCc1csc(-c2ccccc2)n1)c1ccco1,-85*
C=CCN1C=CC(=C/C=C(/C#N)C(=O)OCC)C=C1,-138*
CN(CCC#N)C(=O)c1cc2c(s1)-c1ccccc1SC2,-91*
O=C(Cc1cccs1)N/N=C/C(Br)=C/c1ccccc1,-258*
Cc1ccc(C(=O)Nc2cccc(C(F)(F)F)c2)cc1NC(=O)c1nccnc1N,78
Cc1ccc(C(=O)NC(=S)N(C)C2CCCCC2)cc1,-84*
O=C(NC1CCCCCCC1)c1ccc(Br)cc1,-92*
Cc1[nH]c2ccccc2c1C(=O)CSC(=S)N(C)C,-76*
Cc1nc2ccccn2c1C(=O)N/N=C/c1ccc2c(c1)OCO2,-96*
O=C(Nc1ccc(F)cc1F)c1ccc2nc(N3CCOCC3)sc2c1,-62*
COc1cccc2c1C(=O)c1ccc3ccccc3c1C2=O,-141*
O=C(Nc1ccc(Br)cc1)c1cnc[nH]1,-107*
Cc1cc(N2CCN(c3ccc(F)cc3)CC2)nc2cc(O)ccc12,-66*
COC(=O)c1cccc(C(=O)Nc2ccc(C)cc2Br)n1,-155*
COc1ccc2[nH]c(C(=O)N/N=C/c3ccccc3OC)cc2c1,-119*
CCNC(=S)NNC(=O)c1csc(C(C)C)c1,-76*
COCc1c(C(C)C)nc(C(C)C)c(/C=C/[C@@H](O)C[C@@H](O)CC(=O)O)c1-c1ccc(F)cc1,115
CSc1ccc(-c2sc(Nc3ccccc3)n[n+]2-c2ccccc2)cc1,-98*
Cc1ccc(C(=O)/C=C/c2ccc3ncccc3c2)cc1,-68*
N/C(=N\OC(=O)/C=C/c1ccccc1)c1ccccn1,-99*
O=c1[nH]c(-c2ccccn2)nc2ccccc12,-96*
Cc1ccc2nc(SCC(=O)Nc3cc(C(F)(F)F)ccc3N3CCOCC3)[nH]c2c1,96
SMILES,aSyn 5UTR act
Clc1cccc(Cl)c1COn1nnc2ccccc21,-149*
Cc1nn(-c2ccccc2)c(Cl)c1/C=N/NC(=O)OC(C)(C)C,-131*
CCOC(=O)c1cnc2c(OC)cccc2c1N1CCN(c2ccccc2OC)CC1,62
CSc1ccc(C2NC(=O)c3ccccc3N2)cc1 (stereo not given),-126*
Cc1ccc(Cn2cc(-c3ccccc3)nn2)cc1,-124*
COc1ccc(C(=O)Nn2c(SCC(=O)N3CCC(C)CC3)nc3ccccc3c2=O)cc1,83
Cc1cc(NC(=O)Cc2ccsc2)ccc1Br,-112*
C=CCOc1ccc(C(=O)NC2CCCCC2)cc1,-161*
COc1cccc(C(=O)Nc2nc3ccccc3s2)c1,-108*
Fc1cccc2sc(Nc3nc4cc5c(cc4s3)OCO5)nc12,-222*
COc1cccc(C(=O)OCC(=O)c2c[nH]c3ccccc23)c1O,-105*
CC(=O)c1ccc(N/C=C/C(=O)c2ccc(Br)cc2)cc1,-226*
Cc1cc2nc(-c3ccc(SCC(=O)Nc4ccc5c(c4)OCCO5)nc3)[nH]c2cc1C,-207*
CCCCCCc1nnc(NC(=O)c2ccco2)s1,-67*
Cc1ccc2c(COC(=O)c3ccccc3Cl)cc(=O)oc2c1,-136*
COc1cc(/C=C/c2nnc3c4ccccc4ncn23)cc(OC)c1OC,-80*
COC(=O)c1sccc1NC(=O)COc1ccc(C)cc1,-144*
CCCCC(=O)N/N=C(C)/C=C/c1ccccc1F,-76*
CCOC(=O)c1cnc(SCC(C)C)nc1N,-104*
C=CCc1c(C)nc2c(-c3ccccc3)cnn2c1N1CCOCC1,-175*
C#Cc1cccc(NC(=O)c2ccc(Cl)cc2Cl)c1,-185*
CC(=O)Oc1ccc(/C=C2/Oc3ccccc3C2=O)cc1,-75*
Cc1cc(NC(=O)NC(=O)c2ccccc2F)no1,-109*
O=C(OCC(=O)c1c[nH]c2ccccc12)c1ccc(Br)o1,-130*
O=C(COC(=O)c1ccccc1Nc1ccc(SC(F)F)cc1)NC1CC1,-100*
SMILES,aSyn 5UTR act
O=C(Nc1ccc(-n2cc(Br)cn2)cc1)c1ccncc1,-68*
Cc1ccccc1C(=O)Nc1ccc(Br)cn1,-77*
CC(/C=N/N1CCN(c2ccccn2)CC1)=C\c1ccccc1,-134*
Cc1ccc2oc(-c3cccc(NC(=O)C4CCCO4)c3)nc2c1 (stereo not given),-181*
O=C(Nc1ccccc1C(F)(F)F)c1cc(-c2ccco2)on1,-127*
FC(F)(F)c1cnc2c(-c3ccccc3)n[nH]c2c1,-130*
NC(=O)COc1ccc2cc(-c3ccc(F)cc3)c(=O)oc2c1,-75*
O=C(Nc1nnc(C(F)(F)F)s1)C1COc2ccccc2O1 (stereo not given),-69*
CC#CC(=O)N1CCCC(Cc2cccc(OC)c2)(C(=O)OCC)C1 (stereo not given),-106*
O=C(Nc1ccc2c(c1)OCO2)c1n[nH]c(=O)c2ccccc12,-140*
COc1ccc(/C=C2\SC(=O)N(CCNC(=O)C3CC4C=CC3C4)C2=O)cc1 (stereo not given),-194*
O=C(NCc1cccs1)c1noc2c1CCCCC2,-144*
O=C(Nc1nccs1)C(=O)c1c[nH]c2ccccc12,-165*
C/C(=N\NC(=O)c1ccc2c(c1)OCO2)c1ccc2c(c1)OCO2,-83*
N/C(=N\OC(=O)c1ccoc1)c1ccc(Br)cc1,-111*
O=C(NNC(=O)c1ccccc1Br)c1cccc(Cl)c1,-92*
O=C1NCCC/C1=N/Nc1cc(F)ccc1F,-113*
Cc1ccc(NC(=O)CSc2ccc(-c3ccc4c(c3)OCO4)nn2)cc1F,-76*
Cc1ccc(Nc2ncnc3sc(C)c(C)c23)cc1,-182*

# Screens: PubChem BioAssay, Broad Institute
